From PubChem BioAssay AID1159580 (chemical genetic matrix, 2015)
“And” between values parts separate entries of the source, which are not always exact repeats. Equal entries are not always repeated. About 2,000 (36%) of roughly 5,500 compounds were called active. Not shown: some 18% with an inconclusive outcome. Cut-off read from the data, not from the text of the source: active = normalized growth mostly below about 0.91 (no sharp cut-off); inconclusive = no clear call, values can overlap the other calls; inactive = mostly above about 0.92. Some of the results follow.

Assay: chemical genetic growth profiling, strain panel (AID 1159580);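 note: tested at 20 µM; growth read once vehicle control cultures reached saturation at 30 °C; 1 = growth at the plate median or of vehicle wells; lower values mean less growth of the strain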
Settings: S. cerevisiae deletion strains, growth OD

Measured: normalized growth

COc1ccc(CC(=O)c2ccc(O)cc2O)cc1
active: locus YDL192W, strain arf1, hits give low values 0.865 | locus YDR137W, strain rgp1, hits give low values 0.733 | locus YDR195W, strain ref2 1.19 [resistant] | locus YDR318W, strain mcm21, hits give low values 0.912 | locus YDR392W, strain spt3, hits give low values 0.455 | locus YER155C, strain BEM2 (second series), hits give low values 0.768 | locus YGL086W, strain mad1, hits give low values 0.928
inactive: locus YAL021C, strain ccr4, hits give low values 0.998 | locus YAL026C, strain drs2, hits give low values 0.954 | locus YAL030W, strain snc1, hits give low values 0.985 | locus YBL061C, strain skt5, hits give low values 0.986 | locus YBR009C, strain hhf1, hits give low values 0.937 | locus YBR021W, strain FUR4, hits give low values 0.894 | locus YBR023C, strain chs3, hits give low values 0.958 | locus YBR171W, strain sec66, hits give low values 0.973 | locus YBR229C, strain ROT2, hits give low values 0.969 | locus YBR231C, strain swc5, hits give low values 0.989 | locus YBR279W, strain paf1, hits give low values 0.99 | locus YCL011C, strain gbp2, hits give low values 0.973 | locus YCL016C, strain dcc1, hits give low values 0.961 | locus YCL029C, strain bik1, hits give low values 0.953 | locus YCL061C, strain MRC1, hits give low values 0.965 | locus YCL069W, strain vba3, hits give low values 0.982 | locus YCR088W, strain abp1, hits give low values 0.988 | locus YDL005C, strain med2, hits give low values 1.01 | locus YDL035C, strain GPR1, hits give low values 0.94 | locus YDL040C, strain nat1, hits give low values 0.977 | locus YDL074C, strain BRE1, hits give low values 0.848 | locus YDL101C, strain DUN1, hits give low values 0.969 | locus YDL185W, strain tfp1, hits give low values 0.983 | locus YDR001C, strain nth1, hits give low values 0.992 | locus YDR069C, strain doa4, hits give low values 1 | locus YDR101C, strain arx1, hits give low values 0.956 | locus YDR159W, strain sac3, hits give low values 0.96 | locus YDR162C, strain NBP2, hits give low values 0.872 | locus YDR297W, strain sur2, hits give low values 0.988 | locus YDR334W, strain swr1, hits give low values 0.991 | locus YDR335W, strain msn5, hits give low values 0.975 | locus YDR388W, hits give low values 0.963 | locus YDR502C, strain sam2, hits give low values 0.924 | locus YEL003W, strain gim4, hits give low values 0.969 | locus YEL037C, strain rad23, hits give low values 0.997 | locus YEL061C, strain CIN8 (second series), hits give low values 0.994 | locus YER015W, strain faa2, hits give low values 0.971 | locus YER016W, strain bim1, hits give low values 0.996 | locus YER110C, hits give low values 0.975 | locus YER111C, strain swi4, hits give low values 0.998 | locus YER155C, strain BEM2, hits give low values 0.956 | locus YER167W, strain BCK2, hits give low values 0.962 | locus YFR010W, strain ubp6, hits give low values 1.01 | locus YGL078C, strain dbp3, hits give low values 0.983 | locus YGL167C, strain pmr1, hits give low values 0.984 | locus YGL173C, strain kem1, hits give low values 0.979 | locus YGL227W, strain vid30, hits give low values 0.997 | locus YGL240W, strain doc1, hits give low values 0.925 | locus YGL248W, strain PDE1, hits give low values 0.922 | locus YGL253W, strain hxk2, hits give low values 0.982 | locus YGR135W, strain pre9, hits give low values 0.934 | locus YGR252W, strain gcn5, hits give low values 0.841 | locus YHR013C, strain ard1, hits give low values 0.963 | locus YHR027C, strain rpn1, hits give low values 0.987 | locus YHR030C, strain SLT2, hits give low values 0.953 and 0.949 | locus YHR079C, strain IRE1 (second series), hits give low values 0.978 | locus YHR079C, strain IRE1, hits give low values 0.959 | locus YHR094C, strain hxt1, hits give low values 0.982 | locus YHR129C, strain ARP1, hits give low values 0.968 | locus YHR142W, strain chs7, hits give low values 0.925 | locus YHR200W, strain rpn10, hits give low values 0.956 | locus YIL066C, strain RNR3, hits give low values 0.953 | locus YIL073C, strain SPO22, hits give low values 0.866 | locus YIL125W, strain kgd1, hits give low values 1 | locus YIR030C, strain dcg1, hits give low values 0.972 | locus YJL092W, strain hpr5, hits give low values 0.987 | locus YJL095W, strain BCK1 (second series), hits give low values 0.981 | locus YJL095W, strain BCK1, hits give low values 0.812 and 0.951 | locus YJL115W, strain asf1, hits give low values 1.01 | locus YJL129C, strain trk1, hits give low values 0.931 | locus YJL134W, strain LCB3, hits give low values 0.981 | locus YJL154C, strain vps35, hits give low values 0.992 | locus YJL164C, strain tpk1, hits give low values 0.952 | locus YJL166W, strain qcr8, hits give low values 0.944 | locus YJL168C, strain set2, hits give low values 0.972 | locus YJL187C, strain SWE1 (second series), hits give low values 0.958 | locus YJL187C, strain SWE1, hits give low values 0.987 | locus YJR066W, strain TOR1, hits give low values 0.93 | locus YKL009W, strain mrt4, hits give low values 0.956
